Bioassay records (PubChem)
Not all results are given here.
aSyn UTR act – Activators via SNCA 5'UTR binding, MLPCN; activity score, % (tested at 7.5 µM), hits read low; AID 1814; 300,000 compounds, 7.1% hits; alpha-synuclein 5'UTR reporter, activators screen; in the data active = activity score below about -60%
A number is an active result; n = inactive.

SMILES	aSyn UTR act
c1ccc(-c2nc3ccccc3o2)nc1	-70
COCCCNCCCCOc1ccc(OCc2ccccc2)cc1	-69
Nc1ccccc1-c1nc2ccccc2[nH]c1=O	-141
COc1ccc2sc(NCc3ccccc3)nc2c1	-112
O=C(Nc1ccc(Br)cc1)N1CCc2ccccc2C1	-161
COCCn1c(C)cc(C(=O)COC(=O)c2ccc(Br)o2)c1C	-100
Cc1nc(-c2ccccc2)sc1C1(C)CC(c2ccccc2F)=NO1 (stereo not given)	-75.6
C=CCc1ccc(OC(=O)NC2CCCCC2)c(OC)c1	-106
COc1ccc(OCC(=O)C2CC2)c(C#N)c1	-78
CCN(C(=O)C1=COCCO1)c1nc2c(C)cccc2s1	-84
CCC(C)c1ccc(NC(=O)Nc2cnccn2)cc1 (stereo not given)	-188
Cc1cc(C)n(-c2nc(N(c3ccccc3)c3ccccc3)nc(-n3nc(C)cc3C)n2)n1	n
CN(C)S(=O)(=O)Oc1cccc(C(=O)Nc2cccc(Cl)c2)c1	-169.5
N#C/C(=C\c1cccc([N+](=O)[O-])c1)c1ccccn1	-67
CC(=Nc1ccc(C)c(C)c1)C1=C(O)CSC1=O	-122
CCCn1c(Sc2nnnn2-c2ccccc2)n[nH]c1=O	-98
Cc1cc(-c2n[nH]c(=S)n2/N=C/C(Cl)=C/c2ccccc2)n[nH]1	-164
Cc1[nH]n(C(N)=S)c(=O)c1N=Nc1cccc(C(F)(F)F)c1	-165
COC(=O)c1ccc(N2CCN(c3ccccc3)CC2)nc1	-231
c1ccc(N2OCC3Cn4c(nc5ccccc54)C32)cc1 (stereo not given)	-64
Cc1ccccc1C(=O)Nc1nnc(-c2ccco2)s1	n
COc1ccc(-c2cc(-c3ccc(Cl)cc3)n[nH]2)c(O)c1	-202
COc1cc(/C=C2/C(=N)N3OC(C)=CC3=NC2=O)ccc1OCCOc1ccc(C)cc1	-75.3
O=C(Nc1cccc(F)c1)N1CCC(c2ccccc2)CC1	-109.2
CC(C)c1ccc(N(C(=O)c2cc3ccccc3oc2=O)C2C=CS(=O)(=O)C2)cc1 (stereo not given)	-122.5
SMILES	aSyn UTR act
Nc1c(C(=O)Nc2ccccc2)sc2nc(-c3ccco3)ccc12	-176
O=C(N/N=C/c1cccs1)c1n[nH]c2c1CCCC2	n
Brc1ccccc1-c1nnc(-c2cccnc2)o1	-106.5
Cc1ccc(C(=O)NCCn2cc(SCC(=O)Nc3cc(C)on3)c3ccccc32)cc1	-77.7
COC(=O)c1c(-c2cccnc2)csc1NC(=O)c1cc(C)on1	-231.2
Cc1ccc(-c2nc3ccccc3[nH]2)cc1NC(=S)NC(=O)c1ccccc1Br	-67.2
c1cn2cc(-c3ccc4c(c3)OCO4)nc2s1	-137.1
Cc1ccc(-c2cc(N)n[nH]2)cc1	-73
O=C(CSc1nccn1-c1ccccc1)c1ccc(Cl)cc1	-111
O=C(Nc1ccc(CN2CCCCC2)cc1)Nc1ccccc1Cl	-90
Cc1ccc(S(=O)(=O)Nc2cc(-c3nn(C)c(=O)c4ccccc34)ccc2N2CCOCC2)cc1	n
COc1cc2c(cc1OC)-c1c(OC)c(OC)cc3ccnc(c13)C2=O	n
O=C(Nc1ccccc1)c1ccn[nH]1	-190.6
CC(=C/c1ccccc1)/C=C1/SC(N2CCOCC2)=NC1=O	-102
CCOC(=O)c1c(C)nc2c3ccccc3ccn12	-91
Cc1ccc(-n2c(C)c(C)c3c(NCCCO)ncnc32)cc1	-165
CC(C)(C)C(=O)Cn1ncc(Br)c(Br)c1=O	-92
O=c1c([N+](=O)[O-])c(N2CCOCC2)c2ccccc2n1Cc1ccccc1	n
OCCN1CCN(CC(O)COc2ccc(-c3ccccc3)cc2)CC1 (stereo not given)	-126
O=C(NN/C(=N/S(=O)(=O)c1ccc(Cl)cc1)c1ccccc1)c1ccc(O)cc1	-112
C=CCn1c(SCc2ccc(OC)cc2)nnc1-c1cccnc1	-117.4
Cc1ccc(-c2nnc(NC3CCCC3)s2)cc1	-143
Fc1ccccc1/C=N/Nc1ncnc2ccccc12	-241
O=[N+]([O-])c1cc(-c2cnc3ccccc3n2)ccc1Cl	-93.5
Oc1ccc(/C=N/Nc2ccnc3cc(Cl)ccc23)cc1O	-78.5
SMILES	aSyn UTR act
Cc1c2cnn(CC(=O)NC3CCCC3)c(=O)c2c(C)n1Cc1ccccc1	-100
CC(C)(C)NC(=S)NCCc1ccccc1	-192
Cc1nn(-c2ccccc2)c(/N=C/c2ccccc2O)c1-c1ccccc1	-175.9
COc1ccc(-c2nnc(SCC(=O)Nc3cc(F)ccc3C)o2)cc1	-161
O=C(Nc1ccc(F)cc1)c1cc2cc(Cl)ccc2[nH]1	-61.9
O=C(c1ccco1)N1CCN(Cc2ccccc2Br)CC1	-78
NC(=O)C1CCN(c2ccc3c(c2)S(=O)(=O)c2ccccc2C3=O)CC1	-63
Cc1cc(OCC(=O)NC2CCCCC2)ccc1Cl	-62
C/C(=N\Nc1ccccc1C(=O)O)c1ccncc1	-132
COCc1cc(C)nc(SCC(=O)Nc2nc(C)cs2)c1C#N	n
Nc1ccccc1C(=O)N/N=C1\C2CN3CCN(C2)CC1(c1ccccc1)C3	-91.9
O=C(C1=C(O)C(=O)N(c2ncccn2)C1c1ccc(Cl)c(Cl)c1)c1ccco1 (stereo not given)	-81
O=C1NC(c2ccc(Cl)cc2)Nc2ccccc21 (stereo not given)	-62.0
Cc1ccc(NC(=S)C2=C(O)c3ccccc3N(C)S2(=O)=O)cc1	-100
Cc1ccc(/C=N/N2C(=O)c3ccccc3NC2c2ccc(C)cc2)cc1 (stereo not given)	-83.7
COc1cc(/C=C2/SC(=S)N(Cc3ccccc3)C2=O)ccc1O	-67.3
Cc1cccc2nc(CSc3nc4ccccc4o3)cn12	-89
Cn1nc(-c2ccc(Cl)cc2)c2cc(C(=O)N3CCN(c4ccccc4)CC3)sc21	-65
Cc1ccc(NC(=O)NCc2c(C)nn(C)c2C)cc1Cl	-157.2
C=C(C)CSc1nnc(-c2cccc(Cl)c2)n1N	-85
COC(=O)Cc1ccc2sc(-c3ccccc3)nc2c1	-208
CCC(=O)N1N=C(c2c(-c3ccccc3)c3cc(Cl)ccc3[nH]c2=O)CC1c1ccco1 (stereo not given)	n
O=C(CCc1ccccc1)Nc1ccc(Cl)cn1	-314
N/C(=N\OC(=O)CCCc1ccccc1)c1ccccc1Cl	-98
COc1ccc(Nc2nnc(SCC3CCCO3)s2)cc1 (stereo not given)	-105
SMILES	aSyn UTR act
O=C1OC(c2ccc3c(c2)OCO3)N(C(=O)c2ccc(Cl)c(Cl)c2)c2ccccc21 (stereo not given)	-91
CN=C(Nc1ccc(Cl)cc1)c1ccc(C(F)(F)F)cc1	-92
COC(=O)c1ccc(NC(=O)c2nc(S(=O)(=O)Cc3cccc(C)c3)ncc2Cl)cc1	n
CC(=O)c1cccc(NC(=O)CSc2ccc(-c3ccccn3)nn2)c1	n
CCOc1ccc(C(=O)CCCC(=O)c2ccc(OCC)cc2)cc1	-82
Cc1occc1C(=O)N/N=C/c1cccc2ccccc12	-200.2
Cc1ccc(OCC(=O)O/N=C(\N)c2ccccn2)cc1C	-99
COc1ccc(NN=Nc2ccc([N+](=O)[O-])cc2)cc1	-240
Cc1csc(NC(=O)c2ccccc2O)n1	-84
OCc1cn(-c2ccccc2)nc1-c1cc2ccccc2o1	-178.5
Cc1nc(NC(=O)c2cccc(Cl)c2)sc1C(=O)N1CCCCC1	-138
O=C(/C=C/c1ccco1)Nc1nc(-c2ccccc2)cs1	-250
CC(C)(C)c1ccc(OCC(=O)O/N=C(\N)c2ccncc2)cc1	-76.7
Cc1cccc(N2CCN(C(=O)c3c(-c4ccccc4)noc3C)CC2)c1C	n
O=C1C(Nc2ccccc2)=C2CCCC=C2N1c1ccccc1	-163
CCC1CCc2c(sc(NC(=O)c3ccoc3C)c2C(N)=O)C1 (stereo not given)	-89
Cc1ccc(-n2nnc3ccccc3c2=O)cc1C	-149.7
CCc1ccc(NC(=O)c2ccccc2NC(=O)C2CCCO2)cc1 (stereo not given)	-244.4
